Assay results reported in PubChem BioAssay (NCI).
About 83,000 compounds went through this panel and 20% of them were active in at least one assay; those are over-represented in the sample as a whole.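 Interpretation: 100, growth as untreated; towards 0, rising growth inhibition; 0, no net growth; 0 to -100, cell death. Compounds scoring below 10 were considered active.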 Calls of active or inactive are those of the source.

Tests used:
Assay in all cases: NCI-60 one-dose screen, 48 h (100 = growth as untreated, 0 = no growth, -100 = all killed)
Conditions in all cases: 10 µM unless noted
SK-MEL-2 melanoma = tested on: SK-MEL-2 melanoma
UO-31 renal = tested on: UO-31 renal
TK-10 renal = tested on: TK-10 renal
ACHN renal = tested on: ACHN renal
CAKI-1 renal = tested on: CAKI-1 renal
A498 renal = tested on: A498 renal
CCRF-CEM leukemia = tested on: CCRF-CEM leukemia
MOLT-4 leukemia = tested on: MOLT-4 leukemia
SN12C renal = tested on: SN12C renal
EKVX NSCLC = tested on: EKVX NSCLC

Measured: growth

O=C1C(Cl)=C(N/N=c2/[nH][nH]/c(=N/NC3=C(Cl)C(=O)c4ccccc4C3=O)c3ccccc23)C(=O)c2ccccc21
inactive: SK-MEL-2 melanoma 96.4% | UO-31 renal 54.7% | TK-10 renal 130% | ACHN renal 61.9% | CAKI-1 renal 104% | A498 renal 57% | CCRF-CEM leukemia 16.5% | MOLT-4 leukemia 11.4%

CC1CCN(Cc2ccc(NC(=O)c3cc4ccc5cccnc5c4[nH]3)cc2)CC1
active: CAKI-1 renal 4.42% | A498 renal -8.68% | CCRF-CEM leukemia 3.08%
inactive: SK-MEL-2 melanoma 12% | UO-31 renal 36.7% | TK-10 renal 51.1% | ACHN renal 53.9%

COc1ccc(C2C=C(c3ccc(Cl)cc3)N=C3SC=CN32)cc1 (stereo not drawn)
inactive: SK-MEL-2 melanoma 113% | UO-31 renal 88.5% | TK-10 renal 118% | ACHN renal 107% | CAKI-1 renal 101% | A498 renal 104% | CCRF-CEM leukemia 88.2% | MOLT-4 leukemia 104%

CNCCCNc1ccnc2cc(Cl)ccc12
active: SK-MEL-2 melanoma -64.5% | SN12C renal 2.75% | TK-10 renal -11.4% | ACHN renal -31.6% | CAKI-1 renal -29.7% | CCRF-CEM leukemia -17.1% | MOLT-4 leukemia 2.58%

Cc1cc(C#Cc2ccccc2)ccc1-n1c(/C=C/c2ccc(F)cc2)nc2ccccc2c1=O
inactive: EKVX NSCLC 46.5% | SN12C renal 73% | UO-31 renal 36.2% | TK-10 renal 94.4% | ACHN renal 78.6% | CAKI-1 renal 55.2% | A498 renal 94.1% | CCRF-CEM leukemia 74.3% | MOLT-4 leukemia 44.7%

CC(=O)N(C)c1ccc(Nc2cc(C)[nH]c3ccc4ncnc4c23)cc1
active: MOLT-4 leukemia 1.82%
inactive: SK-MEL-2 melanoma 116% | UO-31 renal 72.6% | TK-10 renal 79.3% | ACHN renal 55.4% | CAKI-1 renal 80.3% | A498 renal 78.5% | CCRF-CEM leukemia 28.9%

COC(=O)C1(C)COP(=O)(NC23CC4CC(CC(C4)C2)C3)OC1 (stereo not drawn)
inactive: EKVX NSCLC 98.4% | SN12C renal 113% | UO-31 renal 87.2% | TK-10 renal 96.7% | ACHN renal 103% | CAKI-1 renal 103% | A498 renal 103% | CCRF-CEM leukemia 98.2% | MOLT-4 leukemia 109%

Cc1ccc(N=CNN=C(N)N)cc1
inactive: EKVX NSCLC 117% | SN12C renal 99.3% | UO-31 renal 76.6% | TK-10 renal 118% | ACHN renal 102% | CAKI-1 renal 97% | A498 renal 99.2% | CCRF-CEM leukemia 101% | MOLT-4 leukemia 95.4%

CCOP(=O)(O)OP(=O)(O)OCC
inactive: SK-MEL-2 melanoma 128% | UO-31 renal 91.9% | TK-10 renal 103% | ACHN renal 97.6% | CAKI-1 renal 94.3% | MOLT-4 leukemia 87.1%

Cc1cc(C)c([O-])c(CN(C)CCN(C)Cc2cc(C)cc(C)c2[O-])c1.O=C([O-])c1cccc(C(=O)[O-])n1.[Ti+4]
inactive: EKVX NSCLC 27.1% | SN12C renal 27.4% | ACHN renal 19.4% | CAKI-1 renal 24.6%
active: UO-31 renal -9.59% | TK-10 renal -20.6% | A498 renal -86.2% | CCRF-CEM leukemia -2.1% | MOLT-4 leukemia -5%

COc1cc(Cn2c(-c3ccccc3)cc3c2-c2oncc2CC3)cc(OC)c1OC
active: UO-31 renal 4.35% | CAKI-1 renal 0% | A498 renal 2.81%
inactive: EKVX NSCLC 38.3% | SN12C renal 49.3% | TK-10 renal 47.1% | ACHN renal 48.2% | CCRF-CEM leukemia 16.9% | MOLT-4 leukemia 14.1%

Cc1cc(NC(=O)c2ccc(N)cc2)ccc1N=Nc1ccc2cc(S(=O)(=O)O)cc(S(=O)(=O)O)c2c1
inactive: EKVX NSCLC 99.9% | SN12C renal 109% | UO-31 renal 101% | TK-10 renal 97.9% | ACHN renal 95.2% | CAKI-1 renal 91.5% | A498 renal 90.6% | CCRF-CEM leukemia 87.1% | MOLT-4 leukemia 112%

CCCCCCCCCCCCCCCCCC1=NC(C)(C)CN1C(C)(C)CO
inactive: EKVX NSCLC 27% | SN12C renal 11.6% | A498 renal 78.9%
active: UO-31 renal -52.9% | TK-10 renal -35.1% | ACHN renal -75.6% | CAKI-1 renal -65.2% | CCRF-CEM leukemia -52.9% | MOLT-4 leukemia -55.2%

COc1ccc(C2C3=C(COC3=O)N(CCO)c3cc(OC)c(OC)cc32)cc1 (stereo not drawn)
inactive: EKVX NSCLC 86.2% | SN12C renal 102% | UO-31 renal 90.8% | TK-10 renal 93.4% | ACHN renal 99.8% | CAKI-1 renal 108% | A498 renal 103% | CCRF-CEM leukemia 95.8% | MOLT-4 leukemia 88.2%

COc1cc2c(cc1OC)C(=O)OC2
inactive: EKVX NSCLC 108% | SN12C renal 99.8% | UO-31 renal 101% | TK-10 renal 123% | ACHN renal 103% | CAKI-1 renal 55.6% | A498 renal 109% | CCRF-CEM leukemia 124% | MOLT-4 leukemia 104%

CC(=O)c1cc(C(=O)c2ccc3c(c2)Sc2ccccc2N3)c2c(C)cccn12
inactive: EKVX NSCLC 38.1% | SN12C renal 35.5% | UO-31 renal 34.1% | TK-10 renal 56.9% | ACHN renal 32.4%

CCN(CC)CCCCCCCNc1cc(OC)cc2c(C)ccnc12
inactive: EKVX NSCLC 86.7% | SN12C renal 81.6% | UO-31 renal 38.2% | TK-10 renal 110% | ACHN renal 87.7% | CAKI-1 renal 94% | A498 renal 63.2% | CCRF-CEM leukemia 83.7% | MOLT-4 leukemia 72%

Nc1cc2nc3ccccc3oc-2cc1=O
inactive: EKVX NSCLC 61% | TK-10 renal 173% | ACHN renal 53.3%
active: SN12C renal -48.8% | UO-31 renal -40.2% | A498 renal -7.02%

CC1=NN(c2cccc(S(N)(=O)=O)c2)C(=O)C1
inactive: EKVX NSCLC 91.2% | SN12C renal 90.9% | UO-31 renal 77.1% | TK-10 renal 97.8% | ACHN renal 99.6% | CAKI-1 renal 51% | A498 renal 88.6% | CCRF-CEM leukemia 79.6% | MOLT-4 leukemia 99.7%

CCOc1cccc(/C=N/NC(=O)Cc2ccc(Nc3ccnc(C(F)(F)F)c3)cc2)c1O
inactive: EKVX NSCLC 20.4% | SN12C renal 43% | TK-10 renal 47.1% | CAKI-1 renal 36.8% | A498 renal 91.9% | MOLT-4 leukemia 40.6%
active: UO-31 renal 3.59% | ACHN renal 6.94%

Fc1ccc2nc(-c3ccc(-c4noc(-c5ccc(Cl)cc5)n4)cc3)[nH]c2c1
inactive: EKVX NSCLC 107% | SN12C renal 110% | UO-31 renal 83.9% | TK-10 renal 115% | ACHN renal 110% | CAKI-1 renal 102% | A498 renal 81% | MOLT-4 leukemia 89.8%

CCCCCCCCCCCCCCCC1=NCC[N+]1(CCO)CCO
inactive: EKVX NSCLC 72.3% | SN12C renal 67% | UO-31 renal 42.1% | TK-10 renal 66.6% | ACHN renal 67.1% | CAKI-1 renal 79.5% | A498 renal 86.8% | MOLT-4 leukemia 43%

O=C(O)Cn1ccc2ccccc21
inactive: EKVX NSCLC 102% | SN12C renal 113% | UO-31 renal 76.4% | TK-10 renal 153% | ACHN renal 99.9% | A498 renal 110% | CCRF-CEM leukemia 98.4%

COc1ccc(C(=O)c2cc(C)c(OC)c(C)c2)cc1OC(=O)CCl
active: CCRF-CEM leukemia 8.68%
inactive: EKVX NSCLC 44.9% | SN12C renal 31.4% | UO-31 renal 45.8% | TK-10 renal 62.6% | ACHN renal 21.4% | A498 renal 44.1%

Cc1ccccc1N1C(c2ccccc2)=NNC12C=CC(=O)c1c(O)cccc12 (stereo not drawn)
inactive: EKVX NSCLC 79.7% | SN12C renal 62.2% | UO-31 renal 57.5% | TK-10 renal 116% | ACHN renal 81.7% | CAKI-1 renal 96.9% | A498 renal 76.4% | CCRF-CEM leukemia 119% | MOLT-4 leukemia 101%

C1=C\CCCCN2CC[C@H]3[C@H](CCCC/C=C\CCCN4C[C@@H](CCCCC/1)C[C@@H]3C4)C2
active: A498 renal -11.8% | CCRF-CEM leukemia 7.61%
inactive: EKVX NSCLC 108% | SN12C renal 81.2% | UO-31 renal 14.6% | TK-10 renal 109% | ACHN renal 23.4%

COCCOCCOCc1n(Cc2ccc3ccccc3n2)c2ccccc2[n+]1Cc1ccc2ccccc2c1
active: SN12C renal 5.5% | TK-10 renal -8.46% | A498 renal -15.8% | CCRF-CEM leukemia 1.17% | MOLT-4 leukemia -20.5%
inactive: EKVX NSCLC 31% | UO-31 renal 79.2% | ACHN renal 71.1%

COc1cccc(OCC(O)CN2CCN(c3ccccc3)CC2)c1 (stereo not drawn)
inactive: EKVX NSCLC 103% | SN12C renal 105% | UO-31 renal 96.3% | TK-10 renal 151% | ACHN renal 109% | A498 renal 90.6% | CCRF-CEM leukemia 121%

Cc1ccc(NC(=O)c2[nH]c(SCCN(C)C)nc2-c2ccc(F)cc2)cc1C#Cc1cnc2cccnn12
active: UO-31 renal -77.2% | ACHN renal -88% | CCRF-CEM leukemia 1.64%
inactive: EKVX NSCLC 38.2% | SN12C renal 87.3% | TK-10 renal 105% | A498 renal 102% | MOLT-4 leukemia 55.1%

Cc1nc([C@H]2CC[C@H]3[C@@H]4CCC5=CC(=O)CC[C@]5(C)[C@H]4CC[C@]23C)cs1
inactive: EKVX NSCLC 42.2% | SN12C renal 84.1% | UO-31 renal 76.3% | TK-10 renal 103% | ACHN renal 68.6% | A498 renal 74.4% | CCRF-CEM leukemia 40.7%
